This is an account of results in PubChem BioAssay AID493056 (National Center for Advancing Translational Sciences (NCATS), 2011).

Each structure is given as a SMILES string. Hit rate of the full screen: of about 360,000 compounds, about 2,400 (0.67%) were called active. The sample holds actives, similar compounds and a random draw of the others, so the mix is not that of the screen. Unmarked numbers belong to inactive results. Cut-off read from the data, not from the text of the source: active = enhancement above about 30%; inactive = the rest.

The target in this test is Thyrotropin-releasing hormone receptor (Homo sapiens) (UniProt P34981). As to the kind of experiment: qHTS for Small Molecule Agonists and Allosteric Enhancers of Human TRH Receptor: Primary Screen for Enhancers. Note: 0% is about no effect. Conditions: TRHR cells, fluo-8 calcium fluorescence, EC20 TRH enhancement; at 2 µM; stronger effect = higher value. The procedure, abridged: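 TRHR-expressing cells loaded with fluo-8 calcium dye were read kinetically (ex 480/em 530) during compound addition, then stimulated with an EC20 of TRH (10 nM final). Enhancement of the Gq-mediated intracellular calcium response was scored.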
Chain of Thyrotropin-releasing hormone receptor (Homo sapiens) (P34981 whole entry, looked up): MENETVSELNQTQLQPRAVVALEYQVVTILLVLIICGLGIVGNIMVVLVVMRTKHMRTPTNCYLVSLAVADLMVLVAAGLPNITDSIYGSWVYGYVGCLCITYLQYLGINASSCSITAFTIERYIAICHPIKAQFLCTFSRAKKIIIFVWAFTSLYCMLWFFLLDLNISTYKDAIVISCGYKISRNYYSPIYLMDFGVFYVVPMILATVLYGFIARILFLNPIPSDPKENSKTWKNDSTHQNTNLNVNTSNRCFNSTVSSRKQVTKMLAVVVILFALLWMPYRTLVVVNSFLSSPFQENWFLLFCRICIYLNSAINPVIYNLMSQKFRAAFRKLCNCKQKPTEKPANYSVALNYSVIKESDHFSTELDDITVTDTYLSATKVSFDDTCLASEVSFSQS
For orientation: In qHTS, concentration-response curves come from the screen itself.
Take `O=C(CNC(=O)c1ccc(Cl)cc1Cl)OC(C(=O)Nc1cc(C(F)(F)F)ccc1Cl)c1ccccc1` (centres undefined): the enhancement was 10.6%.

Consider `O=C1NC(c2ccccc2)Oc2ccccc21` (centres undefined), for which the enhancement was 36.1% (active).

Take `Cc1ccc(S(=O)(=O)N2CCC(N3CCCCCC3)CC2)cc1`: the enhancement was 26.1%.

In the case of `CCN1CCN(C(=O)C2(NC(=O)Nc3cccc(F)c3)CCCCC2)CC1`, the enhancement was 1.28%.

On to `Oc1c(Br)cccc1/C=N/Nc1c(F)c(F)c(F)c(F)c1F`, for which the enhancement was 35.3% (active).

As for `COc1ccccc1C(=O)NCC(=O)NCCSc1ccc(Br)cc1`, the enhancement is 0.828%.

Turning to `Oc1ccc(Cl)cc1C1C=C(c2ccc3c(c2)OCO3)NC(c2c(F)cccc2Cl)N1` (centres undefined), the enhancement is -2.95%.

Consider `Clc1ccc(COn2c(-c3ccc(Cl)cc3Cl)nc3ncccc32)cc1`, for which the enhancement was -14.4%.

As to `CCOc1ccc(-n2c(SCC(=O)NCc3ccccc3)nc3n[nH]c(C)c3c2=N)cc1`, the enhancement was -5.76%.

As to `O=c1c2ccccc2n(Cc2cccc(Cl)c2)c(=O)n1Cc1ccccc1`, the enhancement was 1.58%.

Turning to `CCn1c(SCC(=O)Nc2nccs2)nnc1-c1ccncc1`, the enhancement was 1.36%.

As to `COC(=O)c1cccc(Cn2nnc3sc4c(c3c2=O)CCC(C(C)(C)C)C4)c1` (centres undefined), the enhancement was -1.23%.

For the compound `O=C(CNC(=O)c1ccco1)OCC(=O)c1ccccc1`, the enhancement is 14.7%.

For `Cc1ccc(NC2=C(c3ccc(C(F)(F)F)cc3)C(=O)c3ccccc32)cc1F`, the enhancement was -15.7%.

Regarding `Cc1ccc(N2CCN(S(=O)(=O)c3ccc(F)cc3)CC2)c(C)c1`, the enhancement is 32% (active).

Turning to `COc1ccc2c(c1)Cc1sc(NC(=O)c3ccccc3Br)nc1-2`, the enhancement was 4.8%.

Consider `Cc1cc2c(s1)c1cnn(Cc3c(F)cccc3Cl)c(=O)c1n2C`, for which the enhancement is 10.5%.

Take `Cc1ccc(-c2cnc(NCc3ccc(C(C)C)cc3)n2C)cc1`: the enhancement is 2.38%.

Turning to `Cc1nc2sc(C)c(C)n2c(=O)c1S(=O)(=O)NCCc1ccc(Cl)cc1`, the enhancement is 2.98%.

As to `CCOc1cc2[nH]c(=O)n(Cc3ccc(C(=O)NCCN(CC)CC)cc3)c(=O)c2cc1OCC`, the enhancement was 6.62%.

With `Cn1c(=O)c2c(ncn2CC(=O)Nc2cccc(C(F)(F)F)c2)n(C)c1=O`, the enhancement was -2.46%.

As for `Cc1c(/C=N\NC(=O)c2cc3ccccc3o2)c2ccccc2n1C`, the enhancement was 44.3% (active).

As for `CC(Sc1nnc(CNC(=O)c2ccccc2F)n1C)C(=O)Nc1nccs1` (centres undefined), the enhancement is -1.71%.

In the case of `Cc1cccc(Cc2c(C)nc3nc(SCc4ccccc4Cl)nn3c2C)c1`, the enhancement is -3.69%.

For the compound `CN(C)c1ccc(C(=O)NCC(=O)OC(C(=O)Nc2cc(C(F)(F)F)ccc2Cl)c2ccccc2)cc1` (centres undefined), the enhancement was -3.56%.

Turning to `CC1COc2ccccc2N1S(=O)(=O)c1ccccc1` (centres undefined), the enhancement is -5.39%.

Regarding `Cc1cccnc1CCNC(=O)C1CCC(=O)N(Cc2cccc(F)c2)C1` (centres undefined), the enhancement was -0.481%.

Turning to `CCCc1cc(=O)[nH]c(SCC(=O)N2C(C)CCCC2C)n1` (centres undefined), the enhancement is 6.92%.

Consider `COc1ccc(C2CC(=O)Nc3sc(=N)c4c(N)c(C#N)c(N)nc4c32)cc1OC` (centres undefined), for which the enhancement was 33.8% (active).

For the compound `CCN(CC)S(=O)(=O)N1CCC(C(=O)NC(C)CCc2ccccc2)CC1` (centres undefined), the enhancement was 5.01%.

As to `CCc1ccc(S(=O)(=O)N/N=C\c2ccc([N+](=O)[O-])o2)cc1`, the enhancement is 49.5% (active).

As for `CCc1ccc(Sc2cc(C(=O)NCCCOC(C)C)c3ccccc3n2)cc1`, the enhancement is -9.07%.

For `Cc1ccc(Nc2c(-c3ccc(N(C)C)cc3)nc3nc[nH]n23)cc1`, the enhancement was 1.88%.

Consider `O=C(c1ccc(OC2CCN(C/C=C/c3ccc(F)cc3)CC2)cc1)N1CCCCC1`, for which the enhancement was 0.691%.

Turning to `CCCNC(=O)CCc1c(C)nc2c(c(C)nn2-c2ccc(C)cc2)c1C`, the enhancement was 7.28%.

In the case of `CCOc1ccc(C(C)=O)cc1COC(=O)c1cnc(Cl)c(Cl)c1`, the enhancement was 22.5%.

As for `COc1ccc(-c2cc(C(=O)Nc3sc4c(c3C(N)=O)CCCC4)no2)cc1`, the enhancement was 10.2%.

`O=C(CN1CCN(c2ccccn2)CC1)NCc1cccs1`: the enhancement is 17.1%.

As for `Cc1csc2nc(COc3ccc(NC(=O)COc4ccccc4)cc3)cc(=O)n12`, the enhancement is -0.546%.

For `O=C(COc1ccc(S(=O)(=O)N2CCCCC2)cc1)NCc1ccccn1`, the enhancement is 36.9% (active).

Turning to `O=C(CNC(=O)c1ccc(Cl)cc1Cl)NCC(=O)Nc1ccccc1N1CCOCC1`, the enhancement is 31.1% (active).

As to `COc1ccc(NC(=O)C2CCCN(S(=O)(=O)c3cccc4nonc34)C2)cc1Cl` (centres undefined), the enhancement is -6.01%.

On to `CCOc1ccc(C(NC(=O)c2cc(OC)c(OC)c(OC)c2)c2cc(Cl)c3cccnc3c2O)cc1` (centres undefined), for which the enhancement is 8.01%.

In the case of `CC(=O)N1CCN(C(=O)c2cc(-c3ccc(Cl)s3)nc3ccccc23)CC1`, the enhancement was 2.16%.

`O=C(Nc1ncccn1)c1cccs1`: the enhancement was 35.8% (active).

Regarding `CCCCNC(=O)C1CCCN(c2nnc(C)c3c(C)n(-c4ccc(Cl)cc4)nc23)C1` (centres undefined), the enhancement is -2.23%.

Take `Cc1ccc(-c2cn(S(=O)(=O)c3cccc([N+](=O)[O-])c3)nc2N)cc1`: the enhancement is 43.3% (active).

Regarding `COc1ccc(NC(=O)CC2COc3ccccc3O2)c(OC)c1` (centres undefined), the enhancement was -4.66%.

Turning to `COc1ccc(OC)c(NC(=O)CN(Cc2ccc(Cl)cc2)S(C)(=O)=O)c1`, the enhancement is -0.638%.

In the case of `Cc1nc(N=C(N)N)nc2c(C)cccc12`, the enhancement is 10.2%.

As to `CC1CC(C)CN(C(=O)CCNC(=O)Cn2cnc3ccccc3c2=O)C1` (centres undefined), the enhancement is 2.77%.

As for `COC(=O)c1cc(N2CCNCC2)nc2ccccc12`, the enhancement was 50.7% (active).

For the compound `COc1ccccc1N1CCN(c2ccc(=O)n(CC(=O)NCc3ccc(OC(C)C)cc3)n2)CC1`, the enhancement was 2.06%.

`O=C(Cn1nc(Cc2cccnc2)c2ccccc2c1=O)NCC1COc2ccccc2O1` (centres undefined): the enhancement is 0.892%.

`Cc1c(Cl)cccc1NC(=O)c1noc2c1CCCC2`: the enhancement is 7.16%.

As to `CCOc1cc(C2C(C(=O)Nc3ccc(OC)cc3)=C(C)Nc3nc(SC)nn32)ccc1O` (centres undefined), the enhancement is -5.28%.

`CCOC(=O)C1CCC(CN(Cc2ccc(OC)cc2)S(=O)(=O)c2ccc(F)c(C(=O)Nc3cc(C)ccc3C)c2)CC1` (centres undefined): the enhancement is -3.18%.

Take `COc1ccc(N(C(=O)CNC(=O)c2ccco2)C(C(=O)NCC2CCCO2)c2ccccc2)cc1Cl` (centres undefined): the enhancement is -16.4%.

As to `O=C(NCc1ccccc1Cl)c1cccn1-c1nnc(N2CCCCC2)s1`, the enhancement was -0.339%.

For the compound `CCC(=O)N1CCc2cc(S(=O)(=O)NC(C(=O)NCCc3ccc(C)cc3)C(C)C)ccc21` (centres undefined), the enhancement is 18.2%.

For `CN(C(=O)CSc1nnc(NC(=O)Nc2ccccc2)s1)c1ccccc1`, the enhancement was -6.25%.

`Cc1cc(C)c2oc(C(=O)Nc3ccc(S(=O)(=O)N4CCCCCC4)cc3)cc(=O)c2c1`: the enhancement is 48.6% (active).

For `CCOC(=O)c1ccc(NC(=O)c2ncn(-c3ccccc3)n2)cc1`, the enhancement was -1.95%.

Take `COC1=C/C(=C/c2c(N)n3nc(CC(=O)N4CCOCC4)sc3nc2=O)C=CC1=O`: the enhancement was 2.92%.

For `Cc1cccc(C(=O)NCc2nnc(SC(C)C(=O)Nc3nnc(C)s3)n2C)c1` (centres undefined), the enhancement is 37.6% (active).

`CCCNc1ncnc2c1c(-c1ccccc1)cn2-c1ccc(OCC)cc1`: the enhancement is -5.52%.

As for `Cc1ccc(Cl)c(OCC(=O)NN2CCN(C)CC2)c1`, the enhancement was 1.82%.

Regarding `COc1cc(C2C3=C(CCCC3=O)OC3=C2C(=O)CCC3)ccc1OCC(=O)Nc1ccccc1`, the enhancement was 78.2% (active).

Consider `COc1cc(OC)c(NC(=O)c2c3c(nn2C)-c2ccccc2SC3)cc1Cl`, for which the enhancement is 2.77%.

With `CCCCN(CC)CCCNC(=O)c1nn(C)c2c1CSc1ccccc1-2`, the enhancement is -0.263%.

For `Cc1sc(NC(=O)C2=COCCO2)c(C#N)c1C`, the enhancement is 2.25%.

In the case of `N#CN1CCC(NS(=O)(=O)c2cccc(F)c2)C1` (centres undefined), the enhancement is -3.49%.

For the compound `Cc1ccc(SCC(=O)Nc2ccc3oc(-c4ccccc4F)nc3c2)cc1`, the enhancement is -1.22%.

For the compound `Cc1ccc(Cl)cc1N1CCN(C(=O)C2CCC(CNS(=O)(=O)c3cccs3)CC2)CC1` (centres undefined), the enhancement was 4.4%.

With `CC(C)(C)OC(=O)N1CCC(c2c(C(=O)NCc3ccccn3)cnn2-c2ccc(F)cc2)CC1`, the enhancement was 0.916%.

For `CC1=NCCN1S(=O)(=O)c1cccc([N+](=O)[O-])c1`, the enhancement was 18.4%.

As for `CCC(=O)N1c2ccccc2CC1C(=O)N1CCN(c2ccccc2)CC1` (centres undefined), the enhancement was -2.98%.

For the compound `COc1ccccc1-c1nnc(C2CCN(C(=O)c3ccc(Cl)cc3)CC2)o1`, the enhancement is 49.9% (active).

On to `CCc1ccc(N2C(=O)CN(S(=O)(=O)CC)CC2(C)C(=O)NC2CCCCC2)cc1` (centres undefined), for which the enhancement was -0.256%.

Take `COc1ccc2c(c1)C=C(C(=O)NCc1cc(Br)ccc1OC)CO2`: the enhancement is -3.71%.

On to `Cc1c(CNC(C)c2ccccc2)c(C(=O)O)c(C)n1Cc1c(F)cccc1Cl` (centres undefined), for which the enhancement was 0.16%.

In the case of `Cc1cccc(-c2nc(SCC(=O)Nc3cc(C)on3)c3c(=O)n(C)c(=O)n(C)c3n2)c1`, the enhancement is 2.9%.

With `O=C(COC(=O)CSc1nnc(-c2ccc(Cl)cc2)o1)Nc1cc(Cl)cc(Cl)c1`, the enhancement was -8.1%.

Take `CCOC(=O)c1ccc(COC(=O)CCc2nc(-c3ccccc3)c(-c3ccccc3)o2)cc1`: the enhancement was 31.7% (active).

For `CC(C)(C)n1c(=O)[nH]c2c(c1=O)CCC2`, the enhancement is -6.6%.

Consider `O=c1[nH]n2c(=O)c3c([nH]c2c1N=Nc1ccccc1)CCC3`, for which the enhancement is 31.1% (active).

For the compound `CCOC(=O)c1[nH]c(C)c(C(=O)OCC(=O)N2c3ccccc3CC2C)c1C` (centres undefined), the enhancement was -0.269%.

With `COc1ccc(CCNC(=O)C(=O)NCC(c2ccco2)S(=O)(=O)c2cccs2)cc1OC` (centres undefined), the enhancement is -2.44%.

Turning to `COc1ccc(N2CCN(C(=O)C3CCCN(C(=O)c4cc5sccc5n4C)C3)CC2)cc1` (centres undefined), the enhancement was 32.5% (active).
